Results taken from PubChem BioAssay (EPA / NIEHS).
Results filed as inconclusive are left out. Calls of active or inactive are those of the source. How the source made its calls, unless noted: active means hit-call score of the fitted dose curve at least 0.9, where 1 is the maximum; inactive means score below 0.9.

Assays:
[1] = target: Glucocorticoid receptor (Homo sapiens) (UniProt P04150); assay: ATG_GR_TRANS: Attagene TRANS-FACTORIAL HepG2 Assay for human Glucocorticoid Receptor (GR) (AID 2282978; active means hit-call score of the fitted dose curve at least 0.9, where 1 is the maximum;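 further: activators score as hits since higher reporter transcript over DMSO is fitted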); conditions: HepG2 Attagene TRANS GR reporter, mRNA transcription
Procedure, shortened: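 HepG2 cells transiently transfected with GAL4-UAS reporter units and exogenous GR-Gal4 chimera, dosed 24 h. Reporter mRNA by RT-PCR, FAM labeling, HpaI digest and capillary electrophoresis; gain-of-signal fit versus DMSO.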

[2] = target: Bile acid receptor (Homo sapiens) (UniProt Q96RI1); assay: ATG_FXR_TRANS: Attagene TRANS-FACTORIAL HepG2 Assay for Farnesoid X Receptor (FXR) (AID 2282979; active means hit-call score of the fitted dose curve at least 0.9, where 1 is the maximum;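 further: hits raise reporter mRNA above DMSO so AC50 marks FXR activation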); conditions: HepG2 Attagene TRANS FXR-GAL4 reporter transcription
Procedure, shortened: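 Read-out: fluorescent reporter transcripts quantified by capillary electrophoresis after RT-PCR of total RNA. Source cells were HepG2 transiently carrying chimeric NR-GAL4 plus GAL4-UAS reporter units, dosed 24 h. Activity fitted upward relative to DMSO baseline.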

[3] = ATG_M_06_TRANS: Attagene TRANS-FACTORIAL HepG2 Assay for M06 Transcription Factor (Internal Marker) (AID 2282983; active means hit-call score of the fitted dose curve at least 0.9, where 1 is the maximum); conditions: HepG2 Attagene TRANS M06 internal marker reporter
Procedure, shortened: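 Read-out: fluorescent reporter cDNA fragments resolved by capillary electrophoresis after RT-PCR and HpaI cut. Source cells were HepG2 carrying transfected multi-reporter GAL4 constructs, dosed 24 h. Increase over DMSO control analysed.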

[4] = target: Nuclear receptor subfamily 4 group A member 2 (Homo sapiens) (UniProt P43354); assay: ATG_NURR1_TRANS: Attagene TRANS-FACTORIAL HepG2 Assay for human Nuclear Receptor Related Protein 1 (NURR1) (AID 2282985; active means hit-call score of the fitted dose curve at least 0.9, where 1 is the maximum); conditions: HepG2 Attagene TRANS reporter, mRNA readout
Procedure, shortened: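 Chimeric NR-Gal4 fusion activity measured in HepG2 after 24 h treatment. Reporter transcripts detected by RT-PCR and capillary electrophoresis fluorescence; positive-direction curve fitting against DMSO.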

[5] = target: Transcriptional activator Myb (Homo sapiens) (UniProt P10242); assay: ATG_Myb_CIS: Attagene CIS-FACTORIAL HepG2 Assay for human Myeloblastosis (Myb) Proto-Oncogene Transcription Factor (AID 2282986); conditions: HepG2 Attagene CIS-FACTORIAL Myb reporter transcription; actives raise or lower the signal
Procedure, shortened: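 Transiently transfected HepG2 cells carrying a multiplexed cis-promoter reporter set report endogenous Myb activity after 24 h compound exposure. Reporter mRNA is read by RT-PCR with capillary electrophoresis of fluorescent products, fitted bidirectionally against DMSO.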

[6] = target: Nuclear respiratory factor 1 (Homo sapiens) (UniProt Q16656); assay: ATG_NRF1_CIS: Attagene CIS-FACTORIAL HepG2 Assay for human Nuclear Respiratory Factor 1 (NRF1) Orphan Gene (AID 2282987); conditions: HepG2 NRF1 cis-element reporter, Attagene multiplex; actives raise or lower the signal
Procedure, shortened: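 HepG2 cells transiently transfected with multiple cis-regulated reporter units, exposed 24 h. Reporter mRNAs measured by RT-PCR, fluorescent labelling, HpaI digestion and capillary electrophoresis; bidirectional fitting against DMSO.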

[7] = target: Myc proto-oncogene protein (Homo sapiens) (UniProt P01106); assay: ATG_Myc_CIS: Attagene CIS-FACTORIAL HepG2 Assay for human Myelocytomatosis (Myc) Proto-Oncogene Transcription Factor (AID 2282990); conditions: HepG2, Attagene cis-reporter transcription factor activity; actives raise or lower the signal
Procedure, shortened: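 Multiplexed cis-reporter transcription in HepG2 cells after 24 h chemical treatment. Reporter mRNA measured by RT-PCR and capillary electrophoresis fluorescence; activity fitted bidirectionally against DMSO control.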

[8] = ATG_NF_kB_CIS: Attagene CIS-FACTORIAL HepG2 Assay for human Nuclear Factor Kappa B (NF-kB) (AID 2282991); conditions: HepG2 Attagene cis-factorial NF-kB reporter mRNA; actives raise or lower the signal
Procedure, shortened: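 HepG2 cells transfected with cis-promoter-driven reporter units, so endogenous transcription factor activity is measured. Reporter mRNA quantified 24 h after dosing by RT-PCR and capillary electrophoresis, with bidirectional fitting against DMSO.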

[9] = ATG_NRF2_ARE_CIS: Attagene CIS-FACTORIAL HepG2 Assay for human Nuclear Factor Erythroid 2 Related Factor 2 (NFR2) response to Antioxidant Response Elements (ARE) (AID 2282992); conditions: HepG2 Attagene ARE/NRF2 reporter, transcription factor activity; actives raise or lower the signal
Procedure, shortened: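 Fluorescence intensity of reporter-specific cDNA fragments, separated by capillary electrophoresis, reflects mRNA induction in transfected HepG2 cells at 24 h. Activity is fitted bidirectionally, DMSO serving as baseline.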

[10] = ATG_Oct_MLP_CIS: Attagene CIS-FACTORIAL HepG2 Assay for human Octamer-Binding Transcription Factor (Oct) (AID 2282993); conditions: HepG2 Attagene cis-factorial Oct reporter, mRNA; actives raise or lower the signal
Procedure, shortened: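 Multiplexed cis-reporter assay in human liver HepG2 cells, 24 h incubation. Reporter RNA amplified and labelled, then resolved by capillary electrophoresis; DMSO serves as negative control and baseline.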

[11] = target: Cellular tumor antigen p53 (Homo sapiens) (UniProt P04637); assay: ATG_p53_CIS: Attagene CIS-FACTORIAL HepG2 Assay for human p53 Transcription Factor (AID 2282994); conditions: HepG2 p53 cis-element reporter, Attagene mRNA; actives raise or lower the signal
Procedure, shortened: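 Transiently transfected HepG2 (multiple cis reporter transcription units); exposure 24 h; reporter RNA via RT-PCR, 6-FAM extension, 2 h HpaI digest at 37 C, CE detection; DMSO baseline.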

[12] = target: Oxysterols receptor LXR-alpha (Homo sapiens) (UniProt Q13133); assay: ATG_LXRa_TRANS: Attagene TRANS-FACTORIAL HepG2 Assay for human Liver X Receptor alpha (LXRa) (AID 2282980; active means hit-call score of the fitted dose curve at least 0.9, where 1 is the maximum); conditions: HepG2 Attagene TRANS reporter, LXRa transactivation
Procedure, shortened: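 Read-out: reporter transcript levels by RT-PCR plus capillary electrophoresis, fluorescence intensity. Transiently transfected HepG2, exogenous NR-GAL4 chimera, GAL4-UAS reporters; 24 h compound exposure. Activity = increase over DMSO negative control.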

[13] = target: Hepatocyte nuclear factor 4-alpha (Homo sapiens) (UniProt P41235); assay: ATG_HNF4a_TRANS: Attagene TRANS-FACTORIAL HepG2 Assay for human Hepatocyte Nuclear Factor 4 alpha (HNF4a) (AID 2282982; active means hit-call score of the fitted dose curve at least 0.9, where 1 is the maximum); conditions: HepG2 HNF4a transactivation reporter, mRNA readout
Procedure, shortened: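 In this trans-factorial format, a chimeric HNF4a-GAL4 fusion drives a GAL4-UAS reporter in transfected HepG2 liver cells. After 24 h treatment, reporter mRNA induction is measured by RT-PCR with capillary electrophoresis, relative to DMSO.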

[14] = ATG_M_32_TRANS: Attagene TRANS-FACTORIAL HepG2 Assay for M32 Transcription Factor (Internal Marker) (AID 2282984; active means hit-call score of the fitted dose curve at least 0.9, where 1 is the maximum;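 further: transcript level of a background control reporter unit measured by RT-PCR and capillary electrophoresis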); conditions: HepG2 Attagene TRANS M32 internal marker reporter
Procedure, shortened: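 After 24 h dosing of transfected HepG2 cells, total RNA was reverse-transcribed, reporter sequences PCR-amplified, 6-FAM labelled by primer extension and HpaI-digested before capillary electrophoresis. Signal increase over DMSO was fitted.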

[15] = ATG_NFI_CIS: Attagene CIS-FACTORIAL HepG2 Assay for human Nuclear Factor I (NFI) (AID 2282989); conditions: HepG2 cis-regulatory reporter, NFI response element transcription; actives raise or lower the signal
Procedure, shortened: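 HepG2, transient MRTU, 24 h exposure; RNA→cDNA→PCR→FAM label→HpaI→CE fluorescence. Bidirectional fit, DMSO = baseline.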

[16] = target: Oxysterols receptor LXR-beta (Homo sapiens) (UniProt P55055); assay: ATG_LXRb_TRANS: Attagene TRANS-FACTORIAL HepG2 Assay for human Liver X Receptor beta (LXRb) (AID 2282981; active means hit-call score of the fitted dose curve at least 0.9, where 1 is the maximum); conditions: HepG2 Attagene TRANS GAL4-LXRb reporter, mRNA
Procedure, shortened: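 Measures induction of a Gal4-driven reporter transcript in HepG2 cells expressing an exogenous LXRb-Gal4 fusion. Cells are exposed to compound for 24 h before RNA isolation and RT-PCR with capillary electrophoresis detection.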

Measured: AC50

Sequence of Nuclear respiratory factor 1 (Homo sapiens) (Q16656 whole entry, looked up): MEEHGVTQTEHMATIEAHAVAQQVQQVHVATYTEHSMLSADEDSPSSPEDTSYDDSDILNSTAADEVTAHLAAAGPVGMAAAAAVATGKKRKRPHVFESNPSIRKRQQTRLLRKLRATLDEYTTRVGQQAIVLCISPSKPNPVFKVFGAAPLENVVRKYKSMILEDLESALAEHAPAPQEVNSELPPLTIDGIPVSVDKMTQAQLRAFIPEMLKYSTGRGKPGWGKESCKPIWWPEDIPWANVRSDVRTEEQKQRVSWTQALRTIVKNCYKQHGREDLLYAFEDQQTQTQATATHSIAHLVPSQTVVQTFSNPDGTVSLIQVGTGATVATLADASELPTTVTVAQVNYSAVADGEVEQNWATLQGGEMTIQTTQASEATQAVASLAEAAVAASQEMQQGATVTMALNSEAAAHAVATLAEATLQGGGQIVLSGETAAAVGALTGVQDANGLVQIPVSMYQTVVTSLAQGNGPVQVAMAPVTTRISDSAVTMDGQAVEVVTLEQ
Sequence of Bile acid receptor (Homo sapiens) (Q96RI1 whole entry, looked up, the tested form may be a part): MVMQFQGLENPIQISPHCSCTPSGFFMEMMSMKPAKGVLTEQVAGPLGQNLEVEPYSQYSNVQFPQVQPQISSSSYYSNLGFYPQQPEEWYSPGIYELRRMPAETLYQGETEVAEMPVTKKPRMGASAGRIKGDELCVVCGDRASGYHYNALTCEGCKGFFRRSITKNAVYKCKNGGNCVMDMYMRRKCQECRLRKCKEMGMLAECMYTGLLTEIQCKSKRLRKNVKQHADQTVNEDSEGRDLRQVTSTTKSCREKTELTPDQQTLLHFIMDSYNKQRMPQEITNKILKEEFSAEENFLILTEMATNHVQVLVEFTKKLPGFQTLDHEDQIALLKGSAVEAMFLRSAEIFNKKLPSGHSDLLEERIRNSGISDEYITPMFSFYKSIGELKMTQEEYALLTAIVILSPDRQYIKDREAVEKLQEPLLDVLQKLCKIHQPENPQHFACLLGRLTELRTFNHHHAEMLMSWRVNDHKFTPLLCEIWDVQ
Sequence of Oxysterols receptor LXR-alpha (Homo sapiens) (Q13133 whole entry, looked up, the tested form may be a part): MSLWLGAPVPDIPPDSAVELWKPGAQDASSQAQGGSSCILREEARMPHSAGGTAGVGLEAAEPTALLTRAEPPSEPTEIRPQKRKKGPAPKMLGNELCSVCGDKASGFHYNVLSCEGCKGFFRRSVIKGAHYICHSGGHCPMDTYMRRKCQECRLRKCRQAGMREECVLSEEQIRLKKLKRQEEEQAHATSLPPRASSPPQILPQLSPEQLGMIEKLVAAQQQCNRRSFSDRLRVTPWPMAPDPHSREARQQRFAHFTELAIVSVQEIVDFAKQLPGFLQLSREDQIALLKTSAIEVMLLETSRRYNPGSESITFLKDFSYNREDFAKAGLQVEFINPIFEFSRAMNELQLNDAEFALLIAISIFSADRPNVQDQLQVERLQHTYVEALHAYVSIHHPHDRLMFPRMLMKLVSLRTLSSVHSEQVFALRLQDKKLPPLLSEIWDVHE
Sequence of Oxysterols receptor LXR-beta (Homo sapiens) (P55055 whole entry, looked up, the tested form may be a part): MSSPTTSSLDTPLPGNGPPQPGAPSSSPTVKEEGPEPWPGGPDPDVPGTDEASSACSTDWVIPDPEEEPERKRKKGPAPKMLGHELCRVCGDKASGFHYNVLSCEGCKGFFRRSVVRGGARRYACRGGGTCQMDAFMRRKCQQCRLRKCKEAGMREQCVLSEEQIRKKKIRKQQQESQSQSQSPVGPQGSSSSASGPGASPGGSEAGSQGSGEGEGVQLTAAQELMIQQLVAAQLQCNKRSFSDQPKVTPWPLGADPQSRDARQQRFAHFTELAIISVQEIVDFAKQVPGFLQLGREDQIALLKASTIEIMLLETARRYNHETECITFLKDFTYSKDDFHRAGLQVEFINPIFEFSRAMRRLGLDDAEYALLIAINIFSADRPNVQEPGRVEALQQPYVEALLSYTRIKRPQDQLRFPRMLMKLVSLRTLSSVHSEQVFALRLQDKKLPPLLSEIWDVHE
Sequence of Hepatocyte nuclear factor 4-alpha (Homo sapiens) (P41235 whole entry, looked up, the tested form may be a part): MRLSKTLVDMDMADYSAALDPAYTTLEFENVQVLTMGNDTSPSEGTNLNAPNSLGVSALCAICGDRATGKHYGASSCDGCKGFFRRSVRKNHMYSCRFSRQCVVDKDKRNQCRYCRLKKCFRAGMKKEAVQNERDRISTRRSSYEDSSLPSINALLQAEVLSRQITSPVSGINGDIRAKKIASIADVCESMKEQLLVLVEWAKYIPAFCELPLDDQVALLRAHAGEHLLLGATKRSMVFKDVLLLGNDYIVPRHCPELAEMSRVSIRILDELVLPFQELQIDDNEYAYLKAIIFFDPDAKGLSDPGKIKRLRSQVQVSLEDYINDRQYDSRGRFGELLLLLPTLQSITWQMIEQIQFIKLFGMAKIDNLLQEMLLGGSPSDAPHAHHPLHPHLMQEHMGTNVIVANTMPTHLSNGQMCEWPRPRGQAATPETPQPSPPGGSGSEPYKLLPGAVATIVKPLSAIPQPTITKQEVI
Sequence of Glucocorticoid receptor (Homo sapiens) (P04150 whole entry, looked up, the tested form may be a part): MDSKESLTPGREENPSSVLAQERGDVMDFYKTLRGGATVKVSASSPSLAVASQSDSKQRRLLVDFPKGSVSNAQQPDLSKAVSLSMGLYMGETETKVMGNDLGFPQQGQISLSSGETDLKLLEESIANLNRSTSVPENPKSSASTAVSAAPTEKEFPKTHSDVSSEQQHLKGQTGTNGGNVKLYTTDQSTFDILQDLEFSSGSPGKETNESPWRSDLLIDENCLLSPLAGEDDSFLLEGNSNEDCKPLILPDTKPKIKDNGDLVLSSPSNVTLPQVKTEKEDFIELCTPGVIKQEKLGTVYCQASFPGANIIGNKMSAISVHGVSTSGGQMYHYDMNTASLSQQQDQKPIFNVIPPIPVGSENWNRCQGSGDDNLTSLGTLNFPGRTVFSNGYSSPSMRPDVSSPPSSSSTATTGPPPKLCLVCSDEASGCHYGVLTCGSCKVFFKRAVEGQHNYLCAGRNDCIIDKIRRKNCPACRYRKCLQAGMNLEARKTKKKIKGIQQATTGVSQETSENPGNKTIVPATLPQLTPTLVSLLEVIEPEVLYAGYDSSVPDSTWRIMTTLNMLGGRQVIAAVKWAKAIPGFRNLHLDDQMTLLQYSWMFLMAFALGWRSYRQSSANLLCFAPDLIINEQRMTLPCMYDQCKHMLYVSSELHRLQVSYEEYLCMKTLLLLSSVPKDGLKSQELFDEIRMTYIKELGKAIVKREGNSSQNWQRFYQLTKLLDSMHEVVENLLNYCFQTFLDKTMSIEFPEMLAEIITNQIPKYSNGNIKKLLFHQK
Sequence of Transcriptional activator Myb (Homo sapiens) (P10242 whole entry, looked up): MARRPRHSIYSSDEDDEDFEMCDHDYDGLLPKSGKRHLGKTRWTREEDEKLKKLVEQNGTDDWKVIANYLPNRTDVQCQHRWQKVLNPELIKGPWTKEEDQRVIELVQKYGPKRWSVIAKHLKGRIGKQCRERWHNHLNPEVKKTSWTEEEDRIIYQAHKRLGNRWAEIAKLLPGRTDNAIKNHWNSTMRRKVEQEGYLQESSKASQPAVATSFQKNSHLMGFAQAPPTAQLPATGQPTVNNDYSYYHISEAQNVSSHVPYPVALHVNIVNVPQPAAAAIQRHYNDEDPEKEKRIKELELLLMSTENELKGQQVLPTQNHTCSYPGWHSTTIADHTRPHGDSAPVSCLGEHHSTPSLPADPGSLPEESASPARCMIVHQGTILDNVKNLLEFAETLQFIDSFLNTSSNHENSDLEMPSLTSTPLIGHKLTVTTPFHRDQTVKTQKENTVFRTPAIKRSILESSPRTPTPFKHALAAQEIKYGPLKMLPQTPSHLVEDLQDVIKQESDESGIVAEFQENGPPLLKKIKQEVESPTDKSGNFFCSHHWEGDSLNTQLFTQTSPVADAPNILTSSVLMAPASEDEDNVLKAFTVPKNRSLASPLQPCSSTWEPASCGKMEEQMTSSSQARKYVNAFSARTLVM
Sequence of Myc proto-oncogene protein (Homo sapiens) (P01106 whole entry, looked up): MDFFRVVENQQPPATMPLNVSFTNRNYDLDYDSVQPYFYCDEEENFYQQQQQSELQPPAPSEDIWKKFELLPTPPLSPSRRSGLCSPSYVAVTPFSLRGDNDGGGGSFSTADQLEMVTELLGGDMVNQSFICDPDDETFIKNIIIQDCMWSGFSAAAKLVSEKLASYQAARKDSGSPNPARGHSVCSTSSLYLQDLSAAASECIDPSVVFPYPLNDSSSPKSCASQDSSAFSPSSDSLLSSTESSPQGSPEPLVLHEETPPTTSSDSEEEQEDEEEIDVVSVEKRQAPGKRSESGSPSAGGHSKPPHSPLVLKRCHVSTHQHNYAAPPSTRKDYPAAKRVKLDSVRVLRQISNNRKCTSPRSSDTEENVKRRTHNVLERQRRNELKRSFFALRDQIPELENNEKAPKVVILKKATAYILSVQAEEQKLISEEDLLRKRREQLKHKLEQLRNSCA
Sequence of Nuclear receptor subfamily 4 group A member 2 (Homo sapiens) (P43354 whole entry, looked up, the tested form may be a part): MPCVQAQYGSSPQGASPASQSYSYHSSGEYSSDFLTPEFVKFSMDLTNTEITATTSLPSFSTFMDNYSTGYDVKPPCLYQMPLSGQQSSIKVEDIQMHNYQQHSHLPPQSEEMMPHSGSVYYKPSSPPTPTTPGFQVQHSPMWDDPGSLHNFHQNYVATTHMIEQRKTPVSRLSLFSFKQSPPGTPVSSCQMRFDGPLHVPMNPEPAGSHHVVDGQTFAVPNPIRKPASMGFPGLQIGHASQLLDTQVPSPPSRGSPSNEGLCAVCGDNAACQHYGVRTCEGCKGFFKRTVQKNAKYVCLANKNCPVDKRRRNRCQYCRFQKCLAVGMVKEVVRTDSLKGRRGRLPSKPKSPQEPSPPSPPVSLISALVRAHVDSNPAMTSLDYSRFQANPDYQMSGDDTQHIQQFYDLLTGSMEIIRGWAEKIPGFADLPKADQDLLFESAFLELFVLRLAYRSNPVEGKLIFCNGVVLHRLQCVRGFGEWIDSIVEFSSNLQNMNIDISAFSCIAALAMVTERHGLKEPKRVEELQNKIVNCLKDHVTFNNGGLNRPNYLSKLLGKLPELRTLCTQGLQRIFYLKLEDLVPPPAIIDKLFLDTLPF

CCCCCC/C=C\CCCCCCCC(=O)O
inactive: [1] | [2] | [3] | [4] | [5] | [6] | [7] | [8] | [10] | [11]
active: [9] 26.5 µM

COC(=O)C1=C(C)NC(C)=C(C(=O)OCC(C)C)C1c1ccccc1[N+](=O)[O-] (stereo not given)
inactive: [1] | [2] | [12] | [13] | [3] | [14] | [4] | [5] | [7] | [8] | [9] | [10]
active: [6] 15.4 µM

C=C[C@](C)(O)CC[C@@H]1[C@@]2(C)CCCC(C)(C)[C@@H]2CC[C@@]1(C)O
inactive: [1] | [2] | [12] | [3] | [14] | [4] | [5] | [6] | [15] | [7] | [8] | [10] | [11]

Oc1ccc(Cl)cc1Cc1cc(Cl)ccc1O
inactive: [1] | [2] | [12] | [16] | [13] | [3] | [5] | [7] | [8]
active: [15] 5.83 µM | [9] 2.75 µM | [10] 7.99 µM

CCCCCCCC/C=C\CCCCCCCC(=O)O
inactive: [1] | [2] | [12] | [16] | [14] | [4] | [5] | [15] | [7] | [10]
active: [9] 100 µM

Nc1ccc(Cl)cc1Cl
inactive: [1] | [2] | [16] | [3] | [14] | [4] | [5] | [6] | [15] | [7] | [8] | [10] | [11]

CCCCCCCCO[C@@H]1O[C@H](CO)[C@@H](O)[C@H](O)[C@H]1O
inactive: [1] | [2] | [16] | [13] | [14] | [4] | [6] | [15] | [7] | [9] | [10]

CC(=O)[C@@]1(O)CC[C@H]2[C@@H]3C[C@H](C)C4=CC(=O)C=C[C@]4(C)[C@@]3(F)[C@@H](O)C[C@@]21C
active: [1] 0.221 µM
inactive: [2] | [12] | [16] | [5] | [6] | [15] | [7] | [9] | [10] | [11]

C=C[Si](C)(C)O[Si](C)(C)C=C
inactive: [1] | [12] | [16] | [13] | [3] | [14] | [4] | [5] | [6] | [15] | [7] | [8] | [9] | [10] | [11]
